# Experiments:
# Experiment in all cases: DAPPL (digital affinity profiling via proximity ligation, sequencing); 10 mM Tris-HCl pH 7.5, 50 mM NaCl, 1 mM DTT, 4% glycerol, room temperature, 30 min; GST-TFs on glutathione beads, 16-mer random dsDNA library, 0.1% formaldehyde crosslink after washing; high values mean tight binding
# Conditions in all cases: protein: recombinant; tags: N-terminal GST; dsDNA, one strand shown
# FEV = target: T1, FEV (Homo sapiens, UniProt Q99581 1-238)
# T1 sequence: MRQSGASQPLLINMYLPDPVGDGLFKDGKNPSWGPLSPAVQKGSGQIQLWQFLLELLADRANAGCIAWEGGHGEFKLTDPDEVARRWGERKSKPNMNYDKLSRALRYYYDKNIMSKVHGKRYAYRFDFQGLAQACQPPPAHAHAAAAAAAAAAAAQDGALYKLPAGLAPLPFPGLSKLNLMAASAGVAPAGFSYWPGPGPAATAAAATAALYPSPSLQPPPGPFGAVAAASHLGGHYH
# Summary of the method: (§1)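 GST fusions of human transcription factors were expressed in yeast and captured with glutathione beads. Once given DNA barcodes and pooled alongside a tag-only sample, they were incubated for 30 min at room temperature with 200 nmole of a random double-stranded 16-mer DNA library in Tris/NaCl/DTT/glycerol buffer, then washed, crosslinked (0.1% formaldehyde), proximity-ligated, PCR-amplified and sequenced on an Illumina NextSeq500. The binding signal of each hexamer is its read frequency for a factor divided by its frequency for the tag-only sample.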
# ETV5 = ETV5 (Homo sapiens, UniProt P41161 1-510)
# Summary of the method: as §1
# SPIC = target: T2, SPIC (Homo sapiens, UniProt Q8N5J4 1-248)
# T2 sequence: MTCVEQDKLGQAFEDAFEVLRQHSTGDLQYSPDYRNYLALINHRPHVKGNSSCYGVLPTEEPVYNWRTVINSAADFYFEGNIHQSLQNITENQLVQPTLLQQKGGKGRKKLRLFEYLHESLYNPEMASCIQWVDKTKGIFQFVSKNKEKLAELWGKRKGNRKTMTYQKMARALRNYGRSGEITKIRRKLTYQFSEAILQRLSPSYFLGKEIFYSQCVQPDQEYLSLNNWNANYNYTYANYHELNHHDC
# Summary of the method: as §1
# ELF4 = ELF4 (Homo sapiens, UniProt Q99607 1-663)
# Summary of the method: as §1
# ELK4 = target: T3, ELK4 (Homo sapiens, UniProt P28324-2 1-405)
# T3 sequence: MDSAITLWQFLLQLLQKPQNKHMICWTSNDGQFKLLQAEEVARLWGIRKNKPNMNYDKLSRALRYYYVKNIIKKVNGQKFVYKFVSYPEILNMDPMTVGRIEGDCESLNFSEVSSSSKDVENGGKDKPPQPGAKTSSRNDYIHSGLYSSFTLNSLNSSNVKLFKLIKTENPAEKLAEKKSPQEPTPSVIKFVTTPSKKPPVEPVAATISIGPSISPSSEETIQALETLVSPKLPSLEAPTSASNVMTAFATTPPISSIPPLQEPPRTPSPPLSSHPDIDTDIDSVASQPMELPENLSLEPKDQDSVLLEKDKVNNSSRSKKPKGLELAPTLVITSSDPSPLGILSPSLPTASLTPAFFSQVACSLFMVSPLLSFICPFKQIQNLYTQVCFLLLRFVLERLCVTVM
# Summary of the method: as §1
# ETV2 = target: T4, ETV2 (Homo sapiens, UniProt O00321 1-342)
# T4 sequence: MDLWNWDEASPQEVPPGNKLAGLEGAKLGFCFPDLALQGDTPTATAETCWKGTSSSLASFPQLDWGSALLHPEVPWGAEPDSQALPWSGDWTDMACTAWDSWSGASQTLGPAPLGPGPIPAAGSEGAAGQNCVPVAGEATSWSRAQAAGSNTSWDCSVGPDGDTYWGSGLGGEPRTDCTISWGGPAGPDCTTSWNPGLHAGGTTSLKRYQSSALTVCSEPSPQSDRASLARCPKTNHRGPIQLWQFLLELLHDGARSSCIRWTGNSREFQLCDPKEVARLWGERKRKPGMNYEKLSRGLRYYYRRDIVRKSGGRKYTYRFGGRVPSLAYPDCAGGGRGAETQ
# Summary of the method: as §1
# ELF3 = target: T5, ELF3 (Homo sapiens, UniProt P78545 1-371)
# T5 sequence: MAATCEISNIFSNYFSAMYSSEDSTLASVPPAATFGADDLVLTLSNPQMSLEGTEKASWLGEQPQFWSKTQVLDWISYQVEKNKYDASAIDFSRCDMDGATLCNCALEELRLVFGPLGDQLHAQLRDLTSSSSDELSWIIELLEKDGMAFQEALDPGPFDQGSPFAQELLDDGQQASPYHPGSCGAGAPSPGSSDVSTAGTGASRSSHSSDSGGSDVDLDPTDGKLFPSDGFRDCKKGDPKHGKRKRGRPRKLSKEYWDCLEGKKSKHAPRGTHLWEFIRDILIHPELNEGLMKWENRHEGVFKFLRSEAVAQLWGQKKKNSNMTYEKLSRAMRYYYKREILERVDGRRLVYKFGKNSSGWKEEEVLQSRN
# Summary of the method: as §1
# ETV1 = ETV1 (Homo sapiens, UniProt P50549 1-477)
# Summary of the method: as §1
# ERF = target: T6, ERF (Homo sapiens, UniProt P50548 1-548)
# T6 sequence: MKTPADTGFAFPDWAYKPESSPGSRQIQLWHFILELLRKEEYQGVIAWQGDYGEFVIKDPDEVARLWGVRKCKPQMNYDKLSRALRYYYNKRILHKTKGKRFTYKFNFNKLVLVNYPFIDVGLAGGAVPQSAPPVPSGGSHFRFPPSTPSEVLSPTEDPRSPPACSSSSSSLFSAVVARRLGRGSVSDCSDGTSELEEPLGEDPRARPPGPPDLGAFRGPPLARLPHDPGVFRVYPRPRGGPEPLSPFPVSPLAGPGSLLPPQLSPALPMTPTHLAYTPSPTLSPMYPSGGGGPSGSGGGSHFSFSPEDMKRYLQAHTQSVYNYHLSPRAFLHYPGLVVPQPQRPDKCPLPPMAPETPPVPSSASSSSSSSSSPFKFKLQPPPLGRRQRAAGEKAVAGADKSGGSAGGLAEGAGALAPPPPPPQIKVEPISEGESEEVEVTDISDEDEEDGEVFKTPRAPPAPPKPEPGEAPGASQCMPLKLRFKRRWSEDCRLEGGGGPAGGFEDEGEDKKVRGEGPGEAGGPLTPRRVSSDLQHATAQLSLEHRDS
# Summary of the method: as §1
# ETV3L = target: T7, ETV3L (Homo sapiens, UniProt Q6ZN32 1-361)
# T7 sequence: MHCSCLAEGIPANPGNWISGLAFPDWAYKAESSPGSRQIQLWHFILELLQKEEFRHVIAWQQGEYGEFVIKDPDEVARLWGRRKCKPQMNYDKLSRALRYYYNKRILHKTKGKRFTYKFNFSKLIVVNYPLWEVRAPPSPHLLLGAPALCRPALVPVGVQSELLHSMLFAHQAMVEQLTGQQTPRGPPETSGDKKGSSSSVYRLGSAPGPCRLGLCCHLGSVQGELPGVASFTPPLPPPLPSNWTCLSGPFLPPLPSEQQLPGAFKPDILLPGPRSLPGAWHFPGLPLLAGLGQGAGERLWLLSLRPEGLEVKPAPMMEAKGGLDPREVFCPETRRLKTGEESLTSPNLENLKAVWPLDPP
# Summary of the method: as §1
# ETS2 = target: T8, ETS2 (Homo sapiens, UniProt P15036 1-469)
# T8 sequence: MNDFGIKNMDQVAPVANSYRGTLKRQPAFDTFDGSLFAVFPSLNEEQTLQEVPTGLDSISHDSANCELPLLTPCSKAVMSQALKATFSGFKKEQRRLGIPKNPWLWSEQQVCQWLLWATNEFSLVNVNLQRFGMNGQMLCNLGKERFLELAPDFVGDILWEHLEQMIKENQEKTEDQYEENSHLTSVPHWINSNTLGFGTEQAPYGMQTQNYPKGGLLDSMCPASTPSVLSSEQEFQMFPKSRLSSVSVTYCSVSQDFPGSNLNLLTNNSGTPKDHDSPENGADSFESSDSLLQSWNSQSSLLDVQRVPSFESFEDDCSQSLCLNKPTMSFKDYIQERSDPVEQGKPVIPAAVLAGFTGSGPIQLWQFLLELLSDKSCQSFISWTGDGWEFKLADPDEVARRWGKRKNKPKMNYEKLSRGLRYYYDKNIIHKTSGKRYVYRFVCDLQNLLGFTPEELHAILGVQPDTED
# Summary of the method: as §1
# SPDEF = target: T9, SPDEF (Homo sapiens, UniProt O95238 1-335)
# T9 sequence: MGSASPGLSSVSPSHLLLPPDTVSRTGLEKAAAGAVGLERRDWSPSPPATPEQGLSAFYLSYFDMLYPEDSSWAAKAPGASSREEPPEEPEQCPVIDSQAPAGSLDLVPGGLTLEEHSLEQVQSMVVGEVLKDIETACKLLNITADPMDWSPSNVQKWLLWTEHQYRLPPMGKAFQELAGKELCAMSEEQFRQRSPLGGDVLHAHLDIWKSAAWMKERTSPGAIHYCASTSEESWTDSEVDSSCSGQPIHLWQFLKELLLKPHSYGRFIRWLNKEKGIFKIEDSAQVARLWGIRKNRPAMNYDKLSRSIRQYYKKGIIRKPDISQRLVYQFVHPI
# Summary of the method: as §1
# ETV7 = target: T10, ETV7 (Homo sapiens, UniProt Q9Y603 1-341)
# T10 sequence: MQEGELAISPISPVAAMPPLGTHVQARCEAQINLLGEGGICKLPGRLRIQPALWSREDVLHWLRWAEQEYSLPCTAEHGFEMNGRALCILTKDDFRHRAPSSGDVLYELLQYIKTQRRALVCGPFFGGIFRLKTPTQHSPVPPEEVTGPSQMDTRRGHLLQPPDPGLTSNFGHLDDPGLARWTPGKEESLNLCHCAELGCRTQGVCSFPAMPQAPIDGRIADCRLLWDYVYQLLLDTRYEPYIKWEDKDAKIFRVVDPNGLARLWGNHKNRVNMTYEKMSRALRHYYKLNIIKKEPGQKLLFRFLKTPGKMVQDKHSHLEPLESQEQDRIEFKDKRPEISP
# Summary of the method: as §1
# ELF5 = target: T11, ELF5 (Homo sapiens, UniProt Q9UKW6-2 1-255)
# T11 sequence: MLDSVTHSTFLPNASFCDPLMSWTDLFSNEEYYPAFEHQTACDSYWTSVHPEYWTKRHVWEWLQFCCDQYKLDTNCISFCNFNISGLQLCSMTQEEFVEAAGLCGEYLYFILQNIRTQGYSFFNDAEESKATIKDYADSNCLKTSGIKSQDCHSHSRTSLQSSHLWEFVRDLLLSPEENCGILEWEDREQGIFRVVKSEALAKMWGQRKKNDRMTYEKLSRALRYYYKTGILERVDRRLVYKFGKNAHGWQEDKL
# Summary of the method: as §1
# ETV3 = target: T12, ETV3 (Homo sapiens, UniProt P41162-2 1-143)
# T12 sequence: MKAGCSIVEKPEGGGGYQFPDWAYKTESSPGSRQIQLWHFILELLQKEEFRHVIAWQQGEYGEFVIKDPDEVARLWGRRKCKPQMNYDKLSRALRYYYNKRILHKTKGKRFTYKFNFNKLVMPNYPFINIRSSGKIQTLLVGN
# Summary of the method: as §1
# ETV6 = ETV6 (Homo sapiens, UniProt P41212 1-452)
# Summary of the method: as §1
# ETV6, sequence (P41212 whole entry): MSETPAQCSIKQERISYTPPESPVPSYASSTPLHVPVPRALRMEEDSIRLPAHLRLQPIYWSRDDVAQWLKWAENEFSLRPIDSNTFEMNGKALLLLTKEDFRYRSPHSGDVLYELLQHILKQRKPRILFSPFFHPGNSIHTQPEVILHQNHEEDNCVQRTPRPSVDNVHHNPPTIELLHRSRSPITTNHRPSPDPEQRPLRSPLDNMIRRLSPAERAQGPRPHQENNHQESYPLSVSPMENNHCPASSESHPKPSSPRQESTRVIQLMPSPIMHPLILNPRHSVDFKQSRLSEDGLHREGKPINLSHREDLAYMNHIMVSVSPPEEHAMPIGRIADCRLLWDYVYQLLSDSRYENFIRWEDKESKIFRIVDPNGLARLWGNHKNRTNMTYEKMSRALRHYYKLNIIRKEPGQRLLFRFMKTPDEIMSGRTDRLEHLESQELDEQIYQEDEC
# ELF4, sequence (Q99607 whole entry): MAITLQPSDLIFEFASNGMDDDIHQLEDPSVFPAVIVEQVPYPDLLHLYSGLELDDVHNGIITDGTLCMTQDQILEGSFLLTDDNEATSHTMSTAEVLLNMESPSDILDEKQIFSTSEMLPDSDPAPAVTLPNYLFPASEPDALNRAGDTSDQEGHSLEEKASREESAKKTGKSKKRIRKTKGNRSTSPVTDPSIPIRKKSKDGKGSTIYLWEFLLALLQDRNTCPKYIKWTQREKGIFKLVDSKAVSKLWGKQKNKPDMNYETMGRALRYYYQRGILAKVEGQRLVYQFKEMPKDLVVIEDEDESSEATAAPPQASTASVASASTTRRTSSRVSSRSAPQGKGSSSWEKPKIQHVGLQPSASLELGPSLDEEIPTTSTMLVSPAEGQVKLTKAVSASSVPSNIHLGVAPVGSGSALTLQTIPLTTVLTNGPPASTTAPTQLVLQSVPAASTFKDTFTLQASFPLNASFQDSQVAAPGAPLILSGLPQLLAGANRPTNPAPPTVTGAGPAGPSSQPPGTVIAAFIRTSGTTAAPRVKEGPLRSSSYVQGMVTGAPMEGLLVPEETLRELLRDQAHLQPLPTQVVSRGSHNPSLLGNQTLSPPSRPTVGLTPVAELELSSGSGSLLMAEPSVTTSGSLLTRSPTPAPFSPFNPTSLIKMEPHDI
# ETV5, sequence (P41161 whole entry): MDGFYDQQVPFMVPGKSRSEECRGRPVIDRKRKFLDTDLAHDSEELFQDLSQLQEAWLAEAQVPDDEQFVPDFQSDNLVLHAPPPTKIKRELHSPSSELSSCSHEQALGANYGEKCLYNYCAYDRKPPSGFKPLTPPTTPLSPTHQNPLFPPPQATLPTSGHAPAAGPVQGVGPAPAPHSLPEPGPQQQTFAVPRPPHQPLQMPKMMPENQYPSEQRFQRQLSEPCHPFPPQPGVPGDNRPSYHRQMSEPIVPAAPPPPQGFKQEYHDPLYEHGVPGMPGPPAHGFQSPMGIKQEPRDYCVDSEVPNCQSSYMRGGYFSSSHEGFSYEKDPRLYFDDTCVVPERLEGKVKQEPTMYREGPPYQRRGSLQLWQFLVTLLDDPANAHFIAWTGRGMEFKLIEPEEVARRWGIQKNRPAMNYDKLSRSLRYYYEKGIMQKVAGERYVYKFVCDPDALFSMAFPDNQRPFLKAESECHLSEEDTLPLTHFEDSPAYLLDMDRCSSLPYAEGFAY
# ETV1, sequence (P50549 whole entry): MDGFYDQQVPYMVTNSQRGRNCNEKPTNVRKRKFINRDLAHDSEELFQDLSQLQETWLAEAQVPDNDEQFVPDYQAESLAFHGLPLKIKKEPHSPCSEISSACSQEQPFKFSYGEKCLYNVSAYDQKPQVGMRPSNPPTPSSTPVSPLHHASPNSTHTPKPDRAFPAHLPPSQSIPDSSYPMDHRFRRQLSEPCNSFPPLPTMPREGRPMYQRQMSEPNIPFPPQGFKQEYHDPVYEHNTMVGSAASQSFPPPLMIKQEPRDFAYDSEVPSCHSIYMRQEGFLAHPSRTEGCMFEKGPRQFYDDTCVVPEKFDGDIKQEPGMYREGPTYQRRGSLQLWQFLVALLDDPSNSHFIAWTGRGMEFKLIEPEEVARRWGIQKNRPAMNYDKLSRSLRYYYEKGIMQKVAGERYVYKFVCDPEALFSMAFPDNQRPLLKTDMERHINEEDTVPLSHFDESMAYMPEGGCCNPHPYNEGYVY
sequence,measurement,setting,value
GACTAC,binding signal,FEV,"1.08 fold enrichment (6-mer frequency, TF over GST control)"
same,binding signal,ETV5,"1.15 fold enrichment (6-mer frequency, TF over GST control)"
same,binding signal,SPIC,"1.13 fold enrichment (6-mer frequency, TF over GST control)"
same,binding signal,ELF4,"1.11 fold enrichment (6-mer frequency, TF over GST control)"
same,binding signal,ELK4,"1.18 fold enrichment (6-mer frequency, TF over GST control)"
same,binding signal,ETV2,"1.22 fold enrichment (6-mer frequency, TF over GST control)"
same,binding signal,ELF3,"1.2 fold enrichment (6-mer frequency, TF over GST control)"
same,binding signal,ETV1,"1.17 fold enrichment (6-mer frequency, TF over GST control)"
same,binding signal,ERF,"1.19 fold enrichment (6-mer frequency, TF over GST control)"
same,binding signal,ETV3L,"1.17 fold enrichment (6-mer frequency, TF over GST control)"
same,binding signal,ETS2,"1.08 fold enrichment (6-mer frequency, TF over GST control)"
same,binding signal,SPDEF,"1.1 fold enrichment (6-mer frequency, TF over GST control)"
same,binding signal,ETV7,"1.17 fold enrichment (6-mer frequency, TF over GST control)"
same,binding signal,ELF5,"1.24 fold enrichment (6-mer frequency, TF over GST control)"
same,binding signal,ETV3,"1.11 fold enrichment (6-mer frequency, TF over GST control)"
same,binding signal,ETV6,"1.11 fold enrichment (6-mer frequency, TF over GST control)"

# Reference: publication PMC7862700, “An all-to-all approach to the identification of sequence-specific readers for epigenetic DNA modifications on cytosine”
